The campaign covered roughly 16,000 compounds. About 2,600 (16%) were called active. Roughly 20% stayed inconclusive and do not appear here. The entries come from a sample that favours actives as a whole. Values without a mark were called inactive. The call rests on the fitted dose curve; in most records, active means well fitted curve in the direction sought with a large enough effect; inconclusive means small, poorly fitted or top-dose-only effect, or effect the other way; inactive means no such curve, though single readings can be large or run the other way.
Target: Cytochrome P450 2D6 (Homo sapiens) (UniProt P10635)
Sequence (P10635 whole entry, looked up): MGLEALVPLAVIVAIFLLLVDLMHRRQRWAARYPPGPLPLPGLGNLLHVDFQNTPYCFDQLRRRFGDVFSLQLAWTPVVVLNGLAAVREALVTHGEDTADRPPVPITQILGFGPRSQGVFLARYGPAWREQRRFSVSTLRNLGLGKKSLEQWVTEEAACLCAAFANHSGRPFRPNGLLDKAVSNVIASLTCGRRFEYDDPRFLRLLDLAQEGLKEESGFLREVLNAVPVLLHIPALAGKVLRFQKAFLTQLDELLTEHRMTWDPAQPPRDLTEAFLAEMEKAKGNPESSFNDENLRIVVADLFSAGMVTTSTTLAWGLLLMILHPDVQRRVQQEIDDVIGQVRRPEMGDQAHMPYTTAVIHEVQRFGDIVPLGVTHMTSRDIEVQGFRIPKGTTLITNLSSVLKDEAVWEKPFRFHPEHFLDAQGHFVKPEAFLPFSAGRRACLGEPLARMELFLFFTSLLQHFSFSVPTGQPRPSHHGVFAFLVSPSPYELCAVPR
Experiment: Cytochrome panel assay with activity outcomes
Details: recombinant CYP, pro-luciferin dealkylation, luminescence, p450-cyp2d6; series mostly up to 57.1 µM; activity, negative = inhibition: at the top concentration
On the % scale 0 is the no-effect control and ±100 the full control effect.

| Compound | AC50 | activity, negative = inhibition |
| --- | --- | --- |
| Cn1ccnc1 | – | 7.17% |
| O=[As](O)(O)c1ccc2nc3cc([As](=O)(O)O)ccc3nc2c1 | – | 14.5% [at 11.4 µM] |
| C#C[C@@]1(O)CC[C@@H]2[C@@H]3CCC4=CC(=O)CC[C@@]4(C)[C@H]3CC[C@]21C | – | 3.54% [at 25.6 µM] |
| COc1ccc2c(c1OC)CN1CCc3cc4c(cc3[C@H]1C2)OCO4 | 0.0631 µM (active) | – |
| C=C1[C@@H]2CC[C@H]3[C@@]4(C)C[C@@H](O[C@@H]5O[C@H](CO)[C@H](OS(=O)(=O)O)[C@@H](OS(=O)(=O)O)[C@@H]5OC(=O)CC(C)C)C[C@@H](C(=O)O)[C@H]4CC[C@@]3(C2)[C@H]1O | – | 3.19% [at 25.6 µM] |
| O=C(c1ccccc1)[C@H]1[C@H](c2ccccc2[N+](=O)[O-])N1C1CCCCC1 (some centres undefined) | – | -1.09% [at 11.4 µM] |
| c1cc(N2CCCC3(CCNCC3)C2)ccn1 | 10 µM (active) | – |
| N[C@H](Cc1c[nH]c2ccccc12)P(=O)(O)O | – | -0.254% [at 11.4 µM] |
| O[Si@](CCCN1CCCCC1)(c1ccc(F)cc1)C1CCCCC1 | 0.501 µM (active) | – |
| COC1=C(C)C(=O)c2c(c(COC(N)=O)c3n2C[C@@H]2[C@@H]3N2C)C1=O (some centres undefined) | 1.58 µM (active) | – |
| CS(=O)c1ccc(-c2nc(-c3ccc(F)cc3)c(-c3ccncc3)[nH]2)cc1 (centres undefined) | inactive | – |
| C[Se]C[C@@H](N)C(=O)O | – | 15.1% |
| Cc1sc2c(c1C)C(c1ccc(C(C)(C)C)cc1)=NCC(=O)N2CC(=O)Nc1nccs1 | – | -25.8% |
| CCOc1ccc(C2C(C#N)=C(N)Oc3c2c(=O)oc2ccccc32)cc1 (centres undefined) | – | -8.83% |
| COc1cccc(-c2nc(CS(=O)CC(=O)N3CCC4(CC3)OCCO4)c(C)o2)c1 (centres undefined) | – | 0.248% |
| C[C@@H]1O[C@@H](O[C@H]2C[C@@H](O)[C@]3(CO)[C@@H]4[C@@H](O)C[C@]5(C)[C@H](C6=CC(=O)OC6)CC[C@@]5(O)[C@H]4CC[C@@]3(O)C2)[C@H](O)[C@H](O)[C@@H]1O | – | -5.79% |
| N#Cc1ccc(CN2CC[C@@]3(CCCN(C(=O)Oc4ccccc4)C3)C2)cc1 | 3.16 µM (active) | – |
| O=c1[nH]c(=O)n(CCc2ccc(F)cc2)c(O)c1C=NCCCN1CCOCC1 | – | -11.6% |
| CC1=C(C)[N+](=O)C2(O)CCCCC2(C)N1[O-] (centres undefined) | – | 18.1% |
| O=C(O)Cc1cccnc1C(=O)O | – | 9% |

| Compound | AC50 | activity, negative = inhibition |
| --- | --- | --- |
| COc1cc([C@H]2c3cc4c(cc3[C@@H](O)[C@@H]3COC(=O)[C@H]23)OCO4)cc(OC)c1OC | – | -7.23% [at 25.6 µM] |
| O=C(O)[C@H]1[O][Sb][O][C@@H](C(=O)O)C1O (some centres undefined) | – | -8.1% [at 11.4 µM] |
| CC(C)[N+](C)(CCC(C(N)=O)(c1ccccc1)c1ccccc1)C(C)C | 3.98 µM (active) | – |
| C[C@@]12CC[C@@H]3[C@H](CCC4=CC(=O)CC[C@]43C)[C@@H]1CC[C@@H]2C(=O)Cn1cnc2c(=S)nc[nH]c21 | – | 7.22% [at 11.4 µM] |
| Cc1ncsc1CCCl | 12.6 µM (active) | – |
| CC(C)C[C@H](NP(=O)(O)O[C@@H]1O[C@@H](C)[C@@H](O)[C@@H](O)[C@H]1O)C(=O)N[C@@H](Cc1c[nH]c2ccccc12)C(=O)O | – | -2.19% |
| CC(C)[C@@]1(NC(=O)[C@@H]2C[C@H]3c4cccc5[nH]cc(c45)C[C@@H]3N(C)C2)O[C@@]2(O)[C@H]3CCCN3C(=O)[C@H](Cc3ccccc3)N2C1=O | – | -17.1% |
| Cc1c([C@@H](C)[C@H]2NC[C@H](C)C[C@@H]2O)ccc2c1C[C@@H]1[C@H]2CC=C2C[C@@H](O)CC[C@@]21C | – | 9.78% [at 11.4 µM] |
| CC(=O)N1CC[N+](C)(C)CC1 | – | -1.9% |
| O=C(NC1CCCCC1)NC1CC2CCC(C1)N2Cc1nnnn1Cc1ccc2c(c1)OCO2 (centres undefined) | 6.31 µM (active) | – |
| Cc1ccc(N2C(=O)/C(=C/c3ccc(CN(CCC#N)S(C)(=O)=O)o3)C(=O)NC2=S)cc1C | – | 4.47% |
| CC(=O)Nc1ccccc1C(=O)OCc1ccc(C(=O)c2ccccc2)cc1 | – | 0.604% |
| CN(C)C(=O)Oc1cc(OC(=O)N(C)C)cc([C@@H](O)CNC(C)(C)C)c1 | 7.94 µM (active) | – |
| C[N+]1(C)CCO[C@@](O)(c2ccc(-c3ccc([C@]4(O)C[N+](C)(C)CCO4)cc3)cc2)C1 | inactive | – |
| CC(C)COC(=O)OCN1C(=O)CN(CCN2CC(=O)N(COC(=O)OCC(C)C)C(=O)C2)CC1=O | – | 2.09% |
| O=C(C1CC(=O)N(C2CCCC2)C1)N1CCC2(CC1)OCCO2 (centres undefined) | – | 13.9% |
| COc1ccc2c(c1O)-c1c(OC)c(OC)cc3c1[C@H](C2)N(C)CC3 | – | -10.8% [at 25.6 µM] |
| CC(C)[C@]1(O)[C@@H](OC(=O)c2ccc[nH]2)[C@]2(O)[C@@]3(C)C[C@@]4(O)O[C@@]5([C@H](O)[C@@H](C)CC[C@]35O)[C@]2(O)[C@]41C | – | 9.77% [at 11.4 µM] |
| C=C1[C@@H](O)C2C=CC[C@H](C)C(=O)[C@@](C)(O)C=C[C@@H](OC(C)=O)[C@@]23C(=O)N[C@H](Cc2ccccc2)[C@@H]3[C@@H]1C (some centres undefined) | – | 1.19% |
| C[C@@]12CC[C@H](O[C@@H]3O[C@H](CO)[C@@H](O)[C@H](O)[C@@H]3O)C[C@@H]1CC[C@H]1[C@H]2CC[C@@]2(C)[C@@H](C3=CCOC3=O)CC[C@]12O | – | -0.449% [at 11.4 µM] |

| Compound | AC50 | activity, negative = inhibition |
| --- | --- | --- |
| O=C(O)CS(=O)(=O)C(c1ccccc1)c1ccccc1 | – | 8.36% [at 11.4 µM] |
| O=C(CCCN1CCC2(CC1)C(=O)N(Cc1cccc(F)c1)CN2c1ccccc1)c1ccc(F)cc1 | 3.16 µM (active) | – |
| C(#CCN1CCCC1)CN1CCCC1 | – | 9.47% [at 25.6 µM] |
| COc1ccc(NC(=O)N2CC[C@@]3(CCCN(C(=O)Oc4ccccc4)C3)C2)cc1 | 6.31 µM (active) | – |
| CCNC(=S)NC1CC2CCCC(C1)N2Cc1ccco1 (centres undefined) | 2 µM (active) | – |
| c1cncc(CNCCN2CCNCC2)c1 | – | -5.64% [at 11.4 µM] |
| C[C@@]12CC[C@H]3[C@@H](CCC4=CC(=O)CC[C@]43C)[C@H]1CC[C@H]2C(=O)CO | – | 10.6% [at 25.6 µM] |
| C[C@@H]1[C@@H]2Cc3ccc(O)cc3[C@@]1(C)CCN2CC1CC1 | 31.6 µM (active) | – |
| N[C@H](Cc1ccc(N(CCCl)CCCl)cc1)C(=O)O | – | -0.262% |
| O=C1C=C2C=C[C@H]3C[C@@]2(O1)[C@H]1CCCCN31 | – | 1.85% [at 25.6 µM] |
| c1ccc(CCN2CCCCCC2)nc1 | – | -18.4% [at 11.4 µM] |
| [N-]=[N+]=CC(=O)CC[C@H](N)C(=O)O | – | -11.2% [at 11.4 µM] |
| c1ccc(CCCCN2CCC(c3ccccc3)CC2)cc1 | 0.0398 µM (active) | – |
| Cc1ccc2c(c1)N(CCC(=O)N1CCC3(CC1)OCCO3)C(=O)C(C)O2 (centres undefined) | – | -27.8% |
| C[C@@]12C(=O)OC(=O)[C@@]1(C)[C@H]1CC[C@@H]2O1 | – | -0.0372% |
| C[C@@H]1O[C@H](OC2[C@@H](O)[C@H](O)C(O)[C@H](O)[C@H]2O)[C@@H](N)C[C@@H]1N=C(N)C(=O)O (some centres undefined) | – | 3.95% [at 11.4 µM] |
| Clc1cnc(Oc2ccc(Oc3ncc(Cl)cc3Cl)cc2)c(Cl)c1 | – | -6.42% |
| C[C@H](N)[C@@H](O)c1ccccc1 | – | -7.7% [at 25.6 µM] |
| CC(=Nc1c(C)n(C)n(-c2ccccc2)c1=O)c1c(O)n(Cc2ccccc2)c(=O)[nH]c1=O | – | -3.59% |

From PubChem BioAssay AID1851 (National Center for Advancing Translational Sciences (NCATS), 2009)
